In PubChem BioAssay one finds inhibition data, which are given here for 40 compounds.

Structures are written as SMILES. A number with no mark means an inactive call. No rule for the calls is given here.

For the assay, the target named is Pantothenate synthetase (Mycobacterium tuberculosis (strain ATCC 25618 / H37Rv)) (UniProt P9WIL5). Kind of assay: Coupled enzyme confirmation of inhibitors against recombinant Mtb PanC (AID 375).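 Also: 0% = full reaction with vehicle and 100% = no enzyme background.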 The following applies: coupled enzyme assay; at 10 µM, active compounds read high.
Sequence of Pantothenate synthetase (Mycobacterium tuberculosis (strain ATCC 25618 / H37Rv)) (P9WIL5 whole entry, looked up): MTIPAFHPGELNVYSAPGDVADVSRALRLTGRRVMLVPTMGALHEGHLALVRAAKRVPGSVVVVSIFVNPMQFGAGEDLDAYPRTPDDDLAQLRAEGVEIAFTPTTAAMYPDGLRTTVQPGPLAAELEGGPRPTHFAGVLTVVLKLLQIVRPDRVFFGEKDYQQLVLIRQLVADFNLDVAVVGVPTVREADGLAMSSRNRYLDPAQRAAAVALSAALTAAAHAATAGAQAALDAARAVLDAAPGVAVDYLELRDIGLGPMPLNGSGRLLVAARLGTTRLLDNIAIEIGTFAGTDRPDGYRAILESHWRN
With `Cc1ccc(-c2cc(C(=O)NCc3ccc4c(c3)OCO4)no2)cc1`, the inhibition (in general, how much of the control response was suppressed) is 0%.
As to `CN1CCN(C(=O)C2CCN(S(=O)(=O)c3ccc4c(c3)oc(=O)n4C)CC2)CC1`, the inhibition is 0%.
With `Cn1c(=O)c2c(nc(NCCCO)n2CCc2ccccc2)n(C)c1=O`, the inhibition is 0%.
Under `COC(=O)c1cc(=O)nc2sc(-c3cccs3)nn12` stands 8%.
In the case of `O=C(C1CCCN(S(=O)(=O)c2cccnc2)C1)N1CCN(c2ccccn2)CC1` (stereo not given) it was 0%; in that of `Cc1cc(C)c2c(n1)nn1c(N3CCN(c4ccccc4C)CC3)cc(C)nc21`, 4%; in that of `CCc1nnc(NC(=O)c2ccc(COc3ccc(C)cc3)o2)s1`, 1%.
In the case of `CCOc1ccc(Cn2nnc(C(=O)Nc3cc(C)cc(C)c3)c2N)cc1` it was 0%; in that of `Oc1c(C(c2ccccc2)N2CCc3ccccc3C2)sc2ncnn12` (stereo not given), 0%.
`Cc1cc(-n2c(C)cc(C(=O)CSc3nc4ccccc4c(=O)n3Cc3ccco3)c2C)no1`: the inhibition was 0%.
Consider `CC(=O)N1C(=O)c2cccc3cccc(c23)C(=O)N1C(C)=O`, for which the inhibition was 0%.
In the case of `O=C(Nc1ccc(F)cc1)N(CCCN1CCOCC1)Cc1cc2cc3c(cc2[nH]c1=O)OCO3`, the inhibition is 6%.
In the case of `CCn1c(=O)c(C(=O)NCc2ccc(OC)cc2)c(O)c2ccccc21` it was 3%.
Consider `COc1cc2c3c(c1)/C(=C1/SC(NC(C)=O)=NC1=O)C(=O)N3C(C)(C)C=C2C`, for which the inhibition was 0%.
`CCCCCCn1c(CN2CCCC(C)C2)nc2c1c(=O)n(C)c(=O)n2C` (stereo not given): the inhibition was 6%.
On to `COc1cccc(-c2nnc(NC(=O)Cc3cccs3)s2)c1`, for which the inhibition was 0%.
Take `CC(C)(C)NCc1cc2ccccc2[nH]c1=O`: the inhibition is 0%.
In the case of `Cn1c(=O)[nH]c(=O)c2c1nc(CN1CCN(c3cccc(Cl)c3)CC1)n2CCc1ccccc1`, the inhibition is 4%.
Turning to `O=C(O)CCc1ccc(-c2ccc(F)cc2)n1CC(=O)O`, the inhibition was 0%.
With `CCCc1cc(Nc2cccc(OC)c2)n2ncnc2n1`, the inhibition is 0%.
Regarding `Cc1c(/C(O)=C2/C(=O)C(=O)N(CCN3CCOCC3)C2c2cccnc2)cnn1-c1ccccc1` (stereo not given), the inhibition was 1%.
In the case of `CCOc1ccc(S(=O)(=O)N2CCN(c3ccc(C)cc3C)CC2)cc1`, the inhibition is 0%.
In the case of `CCOc1ccc(C2CC(c3cccc(OC)c3)Nc3nc(N)nn32)cc1` (stereo not given) it was 0%; in that of `COc1ccc(NS(=O)(=O)c2coc(C(N)=O)c2)cc1Cl`, 0%; in that of `CSc1nnc(-c2cnccn2)n1Cc1ccccc1`, 0%.
For `COC(=O)c1ccc2c(=O)n(Cc3ccco3)c(SCC(=O)Nc3ccc(C)c(Cl)c3)nc2c1`, the inhibition is 2%.
`Cc1ccccc1-c1nc2ccccc2c(=O)n1C1CCS(=O)(=O)C1` (stereo not given): the inhibition was 0%.
For `CCOc1cc2oc(=O)c3c(c2cc1Cl)CCC3`, the inhibition was 0%.
With `O=C(NC1CCCCC1)N(Cc1ccccc1)Cc1ccco1`, the inhibition was 1%.
Under `COc1ccc(-c2nn3c(-c4cccc(C)c4)nnc3s2)cc1OC` stands 4%.
Consider `COc1cc(-c2nc(-c3ccncc3)no2)cc(OC)c1OC`, for which the inhibition is 2%.
In the case of `CCOC(=O)c1[nH]c(=O)c2ccccc2c1O` it was 0%; in that of `CCOC(=O)c1nnc2cc(-c3ccc(Br)cc3)nn2c1C`, 0%; in that of `N[C@@H](Cc1cc(I)c(Oc2ccc(O)c(I)c2)c(I)c1)C(=O)O`, 0%.
As for `Cc1ccc(S(=O)(=O)N(CCO)c2cc3c(s2)CCCC3)cc1`, the inhibition was 0%.
Take `COc1ccc(CC(=O)Nc2c3c(nn2-c2cccc(Cl)c2)CS(=O)(=O)C3)cc1`: the inhibition was 0%.
On to `COc1ccc(S(=O)(=O)N2CCC(C(=O)NCc3ccco3)CC2)cc1`, for which the inhibition is 2%.
In the case of `Cc1cc(C)n(CCCNC(=O)c2ccc(S(=O)(=O)NCc3ccco3)cc2)n1` it was 3%.
For `COc1ccccc1C(=O)n1nc(-c2ccccc2)nc1N`, the inhibition is 2%.
In the case of `CCOc1cc(NC(=O)c2ccco2)c(OCC)cc1NC(=O)Cc1cccc(OC)c1`, the inhibition was 8%.
